# Bioassay records from PubChem BioAssay.
# In the library only some 10% were active in any assay of this set; here they are far more common.
# BAZ2B block: qHTS Assay for Inhibitors of BAZ2B; Bromodomain adjacent to zinc finger domain protein 2B (Homo sapiens), Q9UIF8; AlphaScreen BAZ2B-H3K14Ac peptide displacement; Potency, µM (doses to about 114 µM), without a hit: at the highest dose activity change, negative = inhibition, usual class: inhibitors; actives 4.4% (n = 360,000); AID 504333, 2011; also: % is scaled to controls: 0 for no effect and ±100 for the full control effect; nearly all actives have a fitted effect of over 60% in size
#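 AlphaScreen displacement of biotin-H3(5-23)K14Ac peptide (50 nM final) from BAZ2B (50 nM final) in PBS pH 7.4, 0.01% Tween-20; complex preformed 30 min RT, then compounds (top 110 uM) 30 min RT, beads 20 min dark.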
# G9a inh: qHTS Assay for Inhibitors of Histone Lysine Methyltransferase G9a. G9a H3K9 monomethylation, AlphaScreen, 2 h. Potency, µM (top dose mostly 102 µM), for the others: at the highest dose activity, negative = inhibition, most hits filed as inhibitors. actives 8.8% (n = 350,000); also: % is scaled to controls: 0 for no effect and ±100 for the full control effect; nearly all actives have a fitted effect of over 75% in size
# Target sequence (Q96KQ7 913-1193 limits assumed): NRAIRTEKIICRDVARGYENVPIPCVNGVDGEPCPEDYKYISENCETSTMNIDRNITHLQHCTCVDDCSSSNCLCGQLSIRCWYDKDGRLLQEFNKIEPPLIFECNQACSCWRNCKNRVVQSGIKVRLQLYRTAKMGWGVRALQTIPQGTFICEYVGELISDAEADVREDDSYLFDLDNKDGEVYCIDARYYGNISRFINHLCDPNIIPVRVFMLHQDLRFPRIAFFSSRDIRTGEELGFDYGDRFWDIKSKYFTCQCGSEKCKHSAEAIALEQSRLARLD
#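 Readings reflect AlphaScreen signal from monomethyl-H3K9 antibody detection. HMT at 20 nM; substrate b-H3K9 500 nM; cofactor SAM 20 uM; 2 h RT reaction; compounds tested as titrations in qHTS with 15 min preincubation.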
# HP1b binding inh: HTS for Inhibitors of HP1-beta Chromodomain Interactions with Methylated Histone Tails. Chromobox protein homolog 1 (Homo sapiens), P83916. actives 0.56% (n = 390,000). AID 540317, 2011. AlphaScreen HP1-beta / biotin-H3K9me3 peptide binding. Potency, µM (titrated, usually from 114 µM), for inactives: top-dose activity change, negative = inhibition, most hits filed as inhibitors; also: nearly all actives have a fitted effect of over 70% in size
# Target sequence (P83916 whole entry, looked up): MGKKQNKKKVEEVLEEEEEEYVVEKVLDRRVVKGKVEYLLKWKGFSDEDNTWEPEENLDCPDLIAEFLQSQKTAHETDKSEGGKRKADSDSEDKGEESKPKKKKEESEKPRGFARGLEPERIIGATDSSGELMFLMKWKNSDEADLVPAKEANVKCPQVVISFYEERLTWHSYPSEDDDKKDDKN
#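 Compound inhibition of the preformed complex between 50 nM HP1-beta and 50 nM biotinylated H3K9me3 peptide was read by AlphaScreen. Buffer was PBS pH 7.4 with 0.01% Tween-20. Incubations ran 30 min at room temperature, with 10 ug/mL donor/acceptor beads.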
# JMJD2A Tudor inh: qHTS Assay for Inhibitors of JMJD2A-Tudor Domain; Lysine-specific demethylase 4A (Homo sapiens), O75164; AlphaScreen JMJD2A-Tudor / H3K4me3 peptide binding; Potency, µM (series often up to 114 µM), for inactives: at the highest dose activity change, negative = inhibition, usual class: inhibitors; actives 4.4% (n = 390,000); AID 504339, 2011; also: % is scaled to controls: 0 for no effect and ±100 for the full control effect; nearly all actives have a fitted effect of over 50% in size
# GLS inhibitor: qHTS for Inhibitors of Glutaminase (GLS). AID 624170, 2012. GLS enzymatic activity, qHTS titration. Glutaminase kidney isoform, mitochondrial (Homo sapiens), O94925. actives 0.21% (n = 410,000). Potency, µM (titrated, usually from 45.5 µM), inactives show top-dose activity change, negative = inhibition, actives largely listed as inhibitors; also: % is scaled to controls: 0 for no effect and ±100 for the full control effect
#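 Enzyme dispensed in phosphate buffer (45 mM, pH 8.2, 0.02% Tween-20), compounds pinned in, then 1 mM L-glutamine solution and the glutamate oxidase–HRP–Amplex Red mix added; fluorescence read immediately and again after 30 min at room temperature.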
# The depositor's hits bear a star; u = inconclusive; x = no result shown; [ ] = dose if it differs, or a comment. Calls follow the shape of the dose curve; as a rule, active = well fitted curve in the direction sought with a large enough effect; inconclusive = small, poorly fitted or top-dose-only effect, or another doubt; inactive = no such curve, though single readings can be large; an effect the other way counts as inactive or inconclusive. Potency is read from the fitted curve at half-maximal effect.
SMILES,BAZ2B block,G9a inh,HP1b binding inh,JMJD2A Tudor inh,GLS inhibitor
Cc1csc(=O)n1CC(=O)OCC(=O)NNC(=O)c1ccccc1,-5%,44%,29%,1%,-3%
Cn1cc(CN(CCCN2CCOCC2)C(=S)Nc2cccc(Cl)c2)c2ccccc21,u,79µM*,-24%,u,18%
CC(C)c1ccc(O)c(NC(=S)NC(=O)c2ccc3c(c2)OCO3)c1,u,13µM*,-11%,u,8%
O=C(CSc1ncn(-c2ccccc2)n1)Nc1ccc(Br)cn1,-26%,3.2µM*,36%,11%,x
NC(=O)CC(NC(=O)c1cccc(Br)c1)c1ccc(N2CCCCCC2)c([N+](=O)[O-])c1 (stereo unspecified),u,x,-9%,u,-2%
CCOc1cc(CNCc2cccnc2)ccc1OCC(=O)NC(C)(C)C,u,50µM*,28%,-21%,-5%
O=C(CCc1ccccc1)NCc1ccccc1,5%,9%,24%,-13%,-5%
Cc1nc2cc(NS(=O)(=O)c3c(C)c(C)cc(C)c3C)ccc2s1,13%,11%[59 µM],-6%,-19%,8%
Cc1ccc(NC(=O)/C=C\C(=O)O)c([N+](=O)[O-])c1,10%,40µM*,38%,-2%,-1%
CCCOC(=O)c1cccc(NC(=O)c2cccnc2)c1,6%,22%[59 µM],14%,-15%,12%
COCCn1c(C)cc(C2=NNC(=Nc3ccccc3)SC2)c1C,50µM*,u,-3%,-32%,21%
Cc1cc(NC(=O)c2ccc(C)s2)n(-c2ccccc2)n1,7%,19%,23%,-13%[57.1 µM],-1%
COc1ccc(CCCC(=O)Nc2cc(C)ccc2OC)cc1,6%,79µM*,60%,12%,-1%
Cc1ccc(NC(=O)CCn2nc(C)c3c(C)n(-c4ccccc4)nc3c2=O)cc1Cl,15%,15%[59 µM],84%,-11%,2%
O=C(O)CC/C(=N/NC(=O)CNC(=O)Cc1ccc(Cl)cc1)c1ccccc1,-12%,-6%[12.7 µM],45%,-4%,-1%
COc1ccc(CNC(=O)COC(=O)CN2C(=O)C3CCCCC3C2=O)cc1 (stereo unspecified),x,x,x,x,1%
CO[C@@]1(NC(=O)CSC[C@@H](N)C(=O)O)C(=O)N2C(C(=O)O)=C(CSc3nnnn3C)CS[C@@H]21,x,x,x,x,23%
C=CCn1c(SCc2nc3ccccc3[nH]2)nnc1-c1ccncc1,2%,-4%[59 µM],22%,-9%,14%
O=C(OC1CCOC1=O)c1cncc(Br)c1 (stereo unspecified),-7%,-8%[59 µM],35%,-2%,7%
COc1ccc(C(=O)CC(=O)C(=O)Nc2ccccc2)cc1,71µM*,-1%,50%,-14%,13%
COc1ccc(CCCc2nnc(SCC(=O)Nc3nc(C)cs3)n2C)cc1,2%,8%[12.7 µM],20%,-8%,1%
Cc1cccnc1Nc1nc(-c2ccc(O)cc2O)cs1,u,6.3µM*,-34%,14µM*,42%
Cc1ccc(S(=O)(=O)SC/C=C/CSS(=O)(=O)c2ccc(C)cc2)cc1,x,x,u,3.2µM*,17%
CCOC(=O)c1nnc(-c2ccccc2)nc1Sc1c(Cl)cccc1Cl,u,40µM*,-22%,u,-9%
COc1ccc(N(Cc2cc(=O)[nH]c3ccccc23)C(=O)c2ccco2)cc1,1%,50µM*,10%,u,4%
